Hits are enriched below; roughly 3.1% of the tested compounds scored in any of these assays.
KLK7 zymogen act: activators of human kallikrein-7 zymogen | 370,000 compounds, 0.9% hits | AID 652039 | P49862 | activation, % at 7 µM | purified proKLK7, EDANS-DABCYL substrate fluorescence; 100% is mature enzyme control, 0% vehicle;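 active means activation above the mean of all tested compounds plus 3 SD, computed per campaign excluding outliers beyond control limits, cut at about 13% in these data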
Target sequence (P49862 whole entry, looked up): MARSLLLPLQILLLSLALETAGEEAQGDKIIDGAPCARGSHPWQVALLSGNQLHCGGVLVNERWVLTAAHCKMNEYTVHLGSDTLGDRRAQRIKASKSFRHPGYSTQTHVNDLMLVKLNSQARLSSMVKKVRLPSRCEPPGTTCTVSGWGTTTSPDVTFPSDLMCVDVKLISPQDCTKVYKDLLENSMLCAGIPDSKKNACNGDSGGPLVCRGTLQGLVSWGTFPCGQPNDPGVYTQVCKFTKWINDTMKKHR
MBD2 DNA inh: MBD2-methylated oligo binding inhibition; Q9UBB5; TR-FRET, MBD2 binding to methylated oligonucleotide; inhibition, % at 4.4 µM; 370,000 compounds, 0.31% hits; in the data active means inhibition above about 13%
UHRF1 binding: blocks human UHRF1 binding to methylated DNA. inhibition, % at 4.4 µM. UHRF1 binding to methylated oligo, TR-FRET. 370,000 compounds, 0.75% hits; in the data active means inhibition above about 21%;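 further: UHRF1 SRA domain binding a hemimethylated CpG hairpin DNA probe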
Rin1 Abl inh: human Rin1-Abl interaction inhibition; P00519+Q13671; TR-FRET Rin1/Abl binding, biochemical; inhibition, % at 7.35 µM; 360,000 compounds, 0.4% hits; AID 588664; in the data active means inhibition above about 5%, passing the limit was not always enough
Neddylation inh: blocks human cullin neddylation; P61081+Q13564; TR-FRET cullin neddylation, biochemical; calls only at 25 µM; 360,000 compounds, 0.58% hits; AID 651699; in the data active means inhibition above about 36%
LEDGF integ inh: blocks HIV-1 LEDGF/p75-dependent DNA integration. inhibition, % at 3.7 µM. 370,000 compounds, 0.64% hits. TR-FRET IN-LEDGF/p75 DNA integration, Eu/Cy5;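 active means inhibition above the screen-wide mean plus 3 SD, cut at about 13% in these data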;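 further: signal is the Cy5 over europium emission ratio at 671 and 618 nm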
IN multimer up: activates HIV-1 integrase multimerization in LEDGF counter-screen; shares compounds with LEDGF integ inh; TR-FRET HIV-1 integrase multimerization, biochemical; activation, % at 7.7 µM; AID 1053131; 2,000 compounds, 17% hits; in the data active means activation above about 8.9%
TR-FRET interf: counter-screen for LEDGF/p75 integration inhibitors: TR-FRET optical interference | inhibition, % at 7.7 µM | 2,000 tested, under 10 active | TR-FRET optical interference counterscreen, HIV-1 IN multimerization | shares compounds with LEDGF integ inh;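 active means inhibition above the mean over all tested compounds plus 3 SD, which no compound reached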
LEDGF integ conf: confirmation of HIV-1 LEDGF/p75-dependent integration inhibitors; shares compounds with LEDGF integ inh; TR-FRET LEDGF/p75-dependent HIV-1 integration, biochemical; 2,000 compounds, 36% hits; AID 1053136; inhibition, % at 3.7 µM; in the data active means inhibition above about 14%
Large screens that a line does not name were inactive (follow-up assays come after a bar, where shown).

O=c1c(OC2OC(CO)C(O)C(O)C2OC2OC(CO)C(O)C(O)C2O)c(-c2ccc(O)cc2)oc2cc(O)cc(O)c12 (configuration not stated)	LEDGF integ inh 19 | IN multimer up 48 | TR-FRET interf inactive | LEDGF integ conf 48
NNc1ccc([N+](=O)[O-])c2[nH][nH]c(=O)c12	UHRF1 binding 39.7, LEDGF integ inh 18.9 | IN multimer up 34.9 | TR-FRET interf inactive | LEDGF integ conf 44.0
CN(Cc1ccccc1)S(=O)(=O)c1ccc(Cl)c(C(=O)N2CCC(C(N)=O)CC2)c1	none
Cn1c(=O)cc(OCCCC(=O)Nc2cc(C(F)(F)F)ccn2)c2ccccc21	none (no result: KLK7 zymogen act, Rin1 Abl inh, Neddylation inh)
COc1ccccc1N1CCN(C(=O)CCc2nnc3ccc(N4CCC(C)CC4)nn23)CC1	none
CC1=N/C(=C/c2ccco2)C(=O)O1	LEDGF integ inh 13 | IN multimer up 10 | TR-FRET interf inactive | LEDGF integ conf 54
Clc1ccc(-n2ncc3c(N4CCCCCC4)ncnc32)cc1	none
Cc1cc(Nc2nc3ccccc3[nH]c2=O)n(-c2ccccc2)n1	none
O=c1c2c(nc3cc(-c4ccccc4Cl)[nH]n13)CCS2	none (not shown: Neddylation inh)
C=CCn1c(SCC(=O)Nc2ccc(-c3nc4ccc(C)cc4s3)cc2)nnc1-c1ccncc1	none
C=CCNC(=S)N/N=C(\C)c1ccc(OC)cc1	UHRF1 binding 27, LEDGF integ inh 16 | IN multimer up inactive | TR-FRET interf inactive | LEDGF integ conf inactive
CC1CCN(Cc2cc(=O)oc3cc4c(cc23)CCCC4)CC1	none
O=c1c(Br)ccc(Br)cc1Br	LEDGF integ inh 15.5 | IN multimer up inactive | TR-FRET interf inactive | LEDGF integ conf 29.9
C=CCOc1c(Br)cc(CNn2nnnc2N)cc1OCC	none
COC(=O)C1=C(C)N(Cc2cccc(C(F)(F)F)c2)C(=NCc2cc(OC)c(OC)c(OC)c2)NC1c1ccc(F)cc1 (configuration not stated)	none (no result: Rin1 Abl inh, Neddylation inh)
CC[C@]12c3[nH]c4cc(CCC(=O)N(C)C)ccc4c3CCN1C(=O)[C@@H](CC(=O)NCCCN(C)C)C[C@@H]2C(=O)N1CCN(C(=O)C2CC2)CC1	none
S=c1[nH]nc(-c2ccccc2)n1/N=C/C=C/c1ccco1	LEDGF integ inh 14 | IN multimer up inactive | TR-FRET interf inactive | LEDGF integ conf 16
CCCC(=O)OCC(=O)c1[nH]c(C)c(C(C)=O)c1C	none
COc1ccc(CCNC(=O)CCSc2nc(-c3ccco3)cc(C(F)(F)F)n2)cc1OC	none
O=C(/C=C/c1ccco1)NC(=S)Nc1ccc(N2CCCC2)cc1	LEDGF integ inh 18 | IN multimer up inactive | TR-FRET interf inactive | LEDGF integ conf inactive
CC(C)C[C@H]1CN([C@@H](Cc2ccccc2)CN2CCC[C@H]2CN2C(=O)C(=O)NC[C@@H]2Cc2ccccc2)C(=O)C(=O)N1CC1CCCCCC1	LEDGF integ inh 21 (no result: Rin1 Abl inh, Neddylation inh) | IN multimer up inactive | TR-FRET interf inactive | LEDGF integ conf inactive
CCCN(CCC)C(=S)NC(=O)c1ccc(-c2ccccc2)cc1	LEDGF integ inh 26 | IN multimer up inactive | TR-FRET interf inactive | LEDGF integ conf 35
O=C1C=CC(=O)c2c(O)c(CO)c(CO)c(O)c21	MBD2 DNA inh 57, UHRF1 binding 87, Rin1 Abl inh 20, LEDGF integ inh 77 | IN multimer up 32 | TR-FRET interf inactive | LEDGF integ conf 80
Cc1cc(-n2c(C)cc(C(=O)CSc3nncn3C(C)C)c2C)no1	none
O=c1c2ccccc2c(C=NCCO)c(O)n1-c1ccccc1	none
O=C(c1ccc2nc(-c3ccco3)c(-c3ccco3)nc2c1)N1CCN(c2ccccc2)CC1	LEDGF integ inh 39 | IN multimer up inactive | TR-FRET interf inactive | LEDGF integ conf 14
O=C(/C=C/c1ccco1)Oc1cccc2cccnc12	LEDGF integ inh 14 | IN multimer up inactive | TR-FRET interf inactive | LEDGF integ conf inactive
